About 2,600 (0.7%) of roughly 370,000 compounds were called active.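 How the source made its calls: active means inhibition above a per-plate cutoff, mean inhibition of test wells between control levels plus 3 SD (cut at about 38% in these data); inactive means the rest.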 The list comes from a sample in which actives are over-represented; it also holds similar structures and randomly drawn compounds.
These compounds were tested against COUP transcription factor 2 (Homo sapiens) (UniProt P24468) (assay: COUP-TFII reporter suppression in human cells – cell-based, luciferase reporter, HEK293T, luminescence, primary screen (AID 686940;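 further: cells cotransfected with COUP-TFII expression vector driving the NGFI-A reporter; 0% = median of COUP-TF2 test wells and 100% = reporter-only cells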)). Details: HEK293T NGFI-A luciferase reporter, at 8.6 µM, stronger effect = higher value.
COUP transcription factor 2 (Homo sapiens), sequence (P24468 whole entry, looked up): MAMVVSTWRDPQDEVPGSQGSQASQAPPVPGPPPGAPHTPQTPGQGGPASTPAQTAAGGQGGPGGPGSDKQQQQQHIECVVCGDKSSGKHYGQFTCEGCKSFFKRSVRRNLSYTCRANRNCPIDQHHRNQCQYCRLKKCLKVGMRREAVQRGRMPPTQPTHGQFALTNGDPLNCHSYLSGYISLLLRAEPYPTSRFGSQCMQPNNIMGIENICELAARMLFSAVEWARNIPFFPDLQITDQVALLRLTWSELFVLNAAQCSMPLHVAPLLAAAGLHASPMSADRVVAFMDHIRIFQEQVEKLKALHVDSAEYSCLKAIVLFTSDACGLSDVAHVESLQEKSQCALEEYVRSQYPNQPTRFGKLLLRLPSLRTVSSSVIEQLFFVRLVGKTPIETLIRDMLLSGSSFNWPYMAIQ
For `CCc1ccccc1NC(=O)CSc1nnc(-c2cccs2)o1`, the inhibition was -16.3% (inactive).
With `O=C(NCc1ccco1)C1CCCN(S(=O)(=O)c2ccc(Cl)s2)C1` (centres undefined) the inhibition was -2.82% (inactive).
For `COc1ccc(C2CC=C(C(=O)O)C(c3ccccc3F)N2S(=O)(=O)c2ccc(C)cc2)cc1OC` (centres undefined), the inhibition was 13% (inactive).
For `C=CCN1C(C(=O)OC)CN(Cc2cn(Cc3ccccc3)nn2)CCS1(=O)=O` (centres undefined), the inhibition was -8.52% (inactive).
For `CCc1cc2c(NC(Cc3ccccc3)C(=O)O)ncnc2s1` (centres undefined), the inhibition was -1.84% (inactive).
`CC(C)(C)OC(=O)NCCc1ccccc1/C=C/S(=O)(=O)NCc1ccc(F)cc1` was tested, and the inhibition was 13.2% (inactive).
With `Cc1cc(NS(=O)(=O)c2ccc(NC(=O)CSc3nnc(-c4ccc(C(C)(C)C)cc4)n3Cc3ccco3)cc2)nc(C)n1` the inhibition was 1.48% (inactive).
`CN(C(=O)c1cccc(NC(=O)Cc2cccc([N+](=O)[O-])c2)c1)C1CCCCC1` was tested, and the inhibition was 38.2% (active).
`CN(CCc1ccccc1)C(=O)Cn1nc(-c2ccccc2)ccc1=O` was tested, and the inhibition was 2.95% (inactive).
`COc1ccc(S(=O)(=O)Nc2ccc3oc(C)c(C(C)=O)c3c2)cc1` was tested, and the inhibition was 42.4% (active).
`CC(=O)Nc1nc2ncccn2c1-c1ccc(C(F)(F)F)cc1` was tested, and the inhibition was 4.78% (inactive).
`COc1cccc(N2CCN(CC(=O)N(C)Cc3ccc(F)cc3)CC2)c1` was tested, and the inhibition was 1.56% (inactive).
For `COc1ccc(NC(=S)NCc2cccs2)c(OC)c1`, the inhibition was 6.7% (inactive).
In the case of `O=C(Cc1cccs1)Nc1ccc([N+](=O)[O-])cc1`, the inhibition is reported as 1.87% (inactive).
With `COc1ccc(-c2cc(-c3nnc(SCc4ccc([N+](=O)[O-])cc4)n3N)[nH]n2)cc1` the inhibition was 11.7% (inactive).
`COc1ccc(OC)c(CNC(=O)Cn2nc(C)c3c(C)n(-c4ccc(C)cc4)nc3c2=O)c1` was tested, and the inhibition was 39.4% (active).
`COC(=O)c1cccc(Cn2ccc3ccc(-c4ccc5ccn(C(=O)c6ccccc6C)c5c4)cc32)c1` was tested, and the inhibition was -1.59% (inactive).
In the case of `COc1ccc(NS(=O)(=O)c2ccc(NC(=O)c3ccc(N(C)S(C)(=O)=O)cc3)cc2)cc1`, the inhibition is reported as 60.6% (active).
For `COC(=O)[C@]12C[C@H](CC(=O)NCc3cccs3)C(=O)N(CCc3ccc(OC)c(OC)c3)C1=C[C@H](C(C)C)O[C@@H]2C1CC1`, the inhibition was 17.9% (inactive).
In the case of `CCCCCc1c(-c2ccc(OC)c(OC)c2)ncn1CCc1ccccc1OC`, the inhibition is reported as 57% (active).
`COC(=O)[C@H](C(C)C)N(CCc1cn(Cc2ccccc2)nn1)S(=O)(=O)c1ccc(F)cc1Br` was tested, and the inhibition was -0.51% (inactive).
`Cc1ccc(OCC(=O)Nc2ccc(N3CCN(C(=O)c4ccco4)CC3)cc2)c(C)c1` was tested, and the inhibition was 44.3% (active).
In the case of `CC(=O)Nc1cccc(NC(=O)c2ccc3c(c2)CCN3S(C)(=O)=O)c1`, the inhibition is reported as -21% (inactive).
For `CCCCn1c(SCC(=O)N2CCCC2=O)nc2cc(S(N)(=O)=O)ccc21`, the inhibition was -5.45% (inactive).
With `CCOC(=O)c1ccc(NC(=O)Cn2cnc3cc(C)c(C)cc32)cc1` the inhibition was 59.5% (active).
In the case of `CC(CCN1CCC(C(O)(c2ccccc2)c2ccccc2)CC1)Oc1ccc(C(F)(F)F)cc1` (centres undefined), the inhibition is reported as 9.47% (inactive).
With `Cc1ccc(C(=O)C2CCN(CC(=O)NCCC(C)C)CC2)cc1` the inhibition was 6.65% (inactive).
`O=C(COc1ncnc2ccccc12)NC(=O)NCc1ccccc1` was tested, and the inhibition was 11.2% (inactive).
In the case of `Cc1ccc(-n2c(SCC(=O)N3c4ccccc4Sc4ccccc43)nnc2-c2ccncc2)cc1`, the inhibition is reported as 6.33% (inactive).
In the case of `Cc1ccc(-n2c(SCC(=O)Nc3ccc(S(=O)(=O)Nc4nccs4)cc3)nnc2-c2cccnc2)cc1`, the inhibition is reported as 8.88% (inactive).
In the case of `COc1ccc(-n2c(SCC(=O)NC3CCCC3)nnc2-c2ccncc2)cc1`, the inhibition is reported as 4.6% (inactive).
`CN(C)S(=O)(=O)c1cccc(C(=O)N/N=C\c2ccco2)c1` was tested, and the inhibition was 2.18% (inactive).
In the case of `Fc1ccc(-c2csc(-c3ccc(C4SCCS4)cc3)n2)cc1F`, the inhibition is reported as 3.02% (inactive).
`COc1ccc(CNC(=O)C(C)n2nc(C)c3c(C)n(-c4ccccc4)nc3c2=O)c(OC)c1` (centres undefined) was tested, and the inhibition was 10.4% (inactive).
For `Cn1nccc1C(=O)NC1CCCc2c1cnn2-c1ccccc1F` (centres undefined), the inhibition was 63.7% (active).
With `COC(=O)[C@]12C[C@H](CC(=O)N3CCOCC3)C(=O)N(Cc3ccc(Cl)cc3Cl)C1=C[C@H](C(C)C)O[C@@H]2C1CC1` the inhibition was 1.35% (inactive).
In the case of `COc1cc(/C=C/C(=O)N2CCc3ccccc3C2)cc(OC)c1OC`, the inhibition is reported as -52.5% (inactive).
`O=C(Nc1ccccc1Cl)/C(Cl)=C(\Cl)S(=O)c1ccccc1` (centres undefined) was tested, and the inhibition was 99% (active).
With `CC(=O)c1ccccc1OCc1ccc(C(=O)c2ccccc2)cc1` the inhibition was 23.1% (inactive).
With `COc1cccc(CNC(=O)CNS(=O)(=O)c2ccc3nc(C)sc3c2)c1OC` the inhibition was 14.5% (inactive).
For `C=CCN1[C@H](CC(C)C)COc2cccc(N3CCCC3)c2S1(=O)=O`, the inhibition was 14.6% (inactive).
For `N#C[C@]1(S(=O)(=O)c2ccccc2)C[C@@H]2ON=C(c3cccc(Br)c3)[C@@H]2C1`, the inhibition was 52.9% (active).
For `CCn1c2ccccc2c2cc(NC(=O)CSc3nnc(-c4ccccc4)n3-c3ccc(C)cc3)ccc21`, the inhibition was 22.1% (inactive).
In the case of `COc1ccc2c(c1)c(=Cc1ccc(N(C)C)cc1)c1cc(-c3ccccc3)[n+](C)n12`, the inhibition is reported as 76.4% (active).
For `COC(=O)[C@H](C(C)C)N1CCc2nnn(Cc3ccc(C)cc3)c2-c2ccccc2S1(=O)=O`, the inhibition was 7% (inactive).
For `COC(=O)C1CN(Cc2ccc(F)cc2)CCS(=O)(=O)N1Cc1ccc(Cl)cc1` (centres undefined), the inhibition was 7.77% (inactive).
In the case of `O=C(OC12CCCN(C1)/C(=C/c1ccccc1)C2)c1ccco1` (centres undefined), the inhibition is reported as -14.4% (inactive).
For `CN1CCN(Cc2nc3cc(NC(=O)COc4ccc([N+](=O)[O-])cc4)ccc3n2C)CC1`, the inhibition was 10.4% (inactive).
`CN(C(=O)c1cccc(NC(=O)Cc2ccc(NC(=O)C3CCN(C(=O)C4CCCCC4)CC3)cc2)c1)C1CCC1` was tested, and the inhibition was -2.15% (inactive).
In the case of `Cc1cc(C(=O)NNC(=O)CCC2CCCCC2)c(C)o1`, the inhibition is reported as 3.17% (inactive).
With `CCOC(=O)CNc1nc(Cl)nc(Nc2ccc(OC)cc2OC)n1` the inhibition was 9.09% (inactive).
For `CCOc1ccc(OCc2ccc(C(=O)N(C)c3ccccc3)o2)cc1`, the inhibition was -8.76% (inactive).
With `COc1ccc(Cn2c(=O)sc3ccccc32)cc1OC` the inhibition was 48.4% (active).
With `CCCOc1ccc(Cc2c(Cl)nc(SC)nc2NC)cc1` the inhibition was 46.9% (active).
For `CCOC(=O)N1CCN(C(=O)C2CCCN(c3ncnc4c3sc3cccc(F)c34)C2)CC1` (centres undefined), the inhibition was -4.38% (inactive).
With `Cc1ccc(-c2nc(CS(=O)CC(=O)NC3CCCC3)c(C)o2)cc1` (centres undefined) the inhibition was 12.9% (inactive).
`COc1ccccc1NC(=O)CSc1nnc(CNC(=O)c2ccccc2F)o1` was tested, and the inhibition was 1.36% (inactive).
`O=C(Nc1nc2ccc(Cl)cc2s1)c1cc(-c2ccc(Cl)cc2)nc2ccccc12` was tested, and the inhibition was -23.3% (inactive).
`Cc1ccsc1C(=O)OCC(=O)c1cc(C)n(CC2CCCO2)c1C` (centres undefined) was tested, and the inhibition was 87.1% (active).
With `Cc1c[nH]c2cccc(-c3ccc(Cl)cc3)c12` the inhibition was 1.03% (inactive).
In the case of `COc1cc(F)ccc1-c1cc(C(=O)NCC2CCCCC2)[nH]n1`, the inhibition is reported as -27.9% (inactive).
In the case of `COCC(C)n1c(SCC(=O)NC2CCCCC2C)nc2ccccc2c1=O` (centres undefined), the inhibition is reported as 1.47% (inactive).
`CCCNC(=O)C1(C)CCN1C(=O)Cc1ccc(-c2ccccc2)cc1` (centres undefined) was tested, and the inhibition was 27.8% (inactive).
For `CCCNC(=O)Nc1ccc2c(c1)C(=O)N(C)[C@H]1CC[C@H](CC(=O)NCC3CCCCC3)O[C@@H]1CO2`, the inhibition was 9.56% (inactive).
For `C#CCCN([C@H](C(=O)OC)C(C)C)S(=O)(=O)c1ccc(F)cc1Br`, the inhibition was 17.9% (inactive).
In the case of `COc1ccnc(C(=O)N2CCC(Oc3cccnc3)CC2)c1`, the inhibition is reported as -26.8% (inactive).
For `CCN(CC)S(=O)(=O)c1ccc(N(C)Cc2cccc(OC)c2OC)nc1`, the inhibition was 1.36% (inactive).
In the case of `COC(=O)C[C@H]1CC[C@H]2[C@H](COc3ccc(NC(=O)C4CC4)cc3C(=O)N2C)O1`, the inhibition is reported as -12.2% (inactive).
In the case of `CCOC(=O)N1CCN(C(=O)C2CCN(c3ncnc4c3sc3cccc(F)c34)CC2)CC1`, the inhibition is reported as 46.1% (active).
With `CCC(=O)c1c(CC)c2n3c1=CC[C@H]3CC(Br)C=2` (some centres undefined) the inhibition was 6.74% (inactive).
`CCCCNC(=O)C[C@@H]1C(=O)N(CCc2ccc(Cl)cc2)C2=CCCC[C@]21C(=O)OCC` was tested, and the inhibition was 15.3% (inactive).
For `CC(C)Nc1ncnc2c1ncn2[C@H]1CN(Cc2ccncc2)C[C@@H](CO)O1`, the inhibition was -8.36% (inactive).
In the case of `CCN(CC)P(=O)(C(NC(=O)OC)C(F)(F)C(F)(F)C(F)(F)C(F)F)N(CC)CC` (centres undefined), the inhibition is reported as 98.4% (active).
With `COc1ccc(C2Nc3ccccc3C(=O)N2Cc2cccs2)cc1COc1c(C)cccc1C` (centres undefined) the inhibition was 14% (inactive).
In the case of `Cc1c(CCC(=O)N[C@@H](CC(C)C)C(=O)O)c(=O)oc2c(C)c3oc4c(c3cc12)CCCC4`, the inhibition is reported as 6.96% (inactive).
`COc1ccccc1C(=O)NC1CCCCN(C(C)C)C1=O` (centres undefined) was tested, and the inhibition was 2.43% (inactive).
For `COc1ccc(-c2nc3ccc(Br)cn3c2Cc2ccc(C)cc2)cc1OC`, the inhibition was -32.3% (inactive).
For `O=S1(=O)c2c(cccc2N2CC[C@H](O)C2)O[C@@H]2CCN1C2`, the inhibition was 10.5% (inactive).
With `COC(=O)c1ccccc1NC(=O)CSc1n[nH]c(-c2ccncc2)n1` the inhibition was 8.9% (inactive).
`CC(C)(C)OC(=O)NCc1cc(F)ccc1/C=C/S(=O)(=O)NCCc1ccccc1` was tested, and the inhibition was 9.33% (inactive).
For `COc1ccccc1-c1ccc([C@@H]2C[C@H]3[C@H](CON3C)CN2S(=O)(=O)c2cc(Cl)cc(Cl)c2)cc1`, the inhibition was 5.76% (inactive).
For `O=C1NC[C@H](CCCCN2C[C@H](Cc3ccccc3)N(Cc3ccccc3)C(=O)C2=O)N(CCc2ccc(O)cc2)C1=O`, the inhibition was -7.95% (inactive).
In the case of `OCCN1CCN(c2ncnc3c2ncn3[C@H]2CN(Cc3ccco3)C[C@@H](CO)O2)CC1`, the inhibition is reported as -8.87% (inactive).
In the case of `CCCS(=O)(=O)N1CCC(CCOc2ccccc2)(C(=O)OCC)CC1`, the inhibition is reported as 12% (inactive).
